Results on 40 molecules are retold here after PubChem BioAssay (Tox21).

Records with an inconclusive call do not appear. Unmarked numbers belong to inactive results. Active and inactive are the calls of the source. Calls come from the whole dose curve.
% is set by controls: 0 for no effect and ±100 for the full control effect; potency is the fitted concentration of half-maximal effect.

Sequence of D(2) dopamine receptor (Homo sapiens) (P14416 whole entry, looked up): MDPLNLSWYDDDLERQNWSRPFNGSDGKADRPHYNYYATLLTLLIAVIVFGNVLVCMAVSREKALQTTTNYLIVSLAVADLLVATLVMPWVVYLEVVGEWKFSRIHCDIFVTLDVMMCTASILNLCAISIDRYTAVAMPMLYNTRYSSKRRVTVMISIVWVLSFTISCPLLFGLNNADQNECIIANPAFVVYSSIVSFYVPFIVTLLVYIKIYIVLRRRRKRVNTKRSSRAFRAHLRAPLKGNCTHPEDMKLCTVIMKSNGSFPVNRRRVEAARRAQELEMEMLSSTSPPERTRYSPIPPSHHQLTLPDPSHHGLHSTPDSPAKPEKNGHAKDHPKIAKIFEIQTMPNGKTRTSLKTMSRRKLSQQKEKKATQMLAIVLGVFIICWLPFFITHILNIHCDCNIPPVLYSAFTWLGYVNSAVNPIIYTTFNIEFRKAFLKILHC

The test has as its target D(2) dopamine receptor (Homo sapiens) (UniProt P14416). The test can be described thus: Dopamine D2 receptor (DRD2) small molecule agonists, cell-based qHTS assay (AID 1963594). Note: nearly all actives have a fitted effect of over 35% in size. The note with it: HEK293-DRD2 cAMP HTRF, agonist mode, 30 min; series mostly up to 92.4 µM; activation: at the top concentration. From the text:
National Center for Advancing Translational Sciences [NCATS]
Division of Preclinical Innovation [DPI]
U.S. Environmental Protection Agency [EPA]
National Institutes of Environmental Health Sciences [NIEHS]
National Toxicology Program [NTP]
U.S. Food and Drug Administration [FDA]
DRD2 is the D2 subtype of the dopamine receptor, which is coupled to Gi subtype of G protein-coupled receptor. This G protein-coupled receptor inhibits adenylyl cyclase activity. The DRD2-HEK293 cell line stably expressing D2 dopamine receptor can be used for screening agonists and antagonists of interactions between D2 and its ligands. The Hek293-DRD2 cAMP assay is based on HTRF technology. It measures changes of cAMP accumulation in response to Gi coupled GPCR activation or inhibition.
Tox21 Assay Protocol Summary:
DRD2-Hek293 cells were dispensed at 600 cells/3uL/well in 1536-well white plates using a Multidrop Dispenser. After the assay plates were incubated at a 37 C/5% CO2 incubator for 24 h, 1 uL of Ro20-1724 at final concentration of 0.1 mM was transferred to the assay plate by a Flying Reagent Dispenser. Following Ro20-1724 addition, 23 nL of compound dissolved in DMSO, positive controls or DMSO only was added to the assay plates via Wako pintool station. The assay plates were incubated at room temperature for 10 min. Next, 1 uL of NKH477 at 200nM was added into the plates. After the assay plates were incubated at room temperature for an additional 30 min, 2.5 ul/well of cAMP-d2 and 2.5 ul/well of anti-cAMP-cryptate were added respectively into the assay plates using a Flying Reagent Dispenser. The plates were incubated at room temperature for 1 h. The fluorescence intensity in the plates was measured at 340 nm excitation and 665 & 620 nm emission by an Envision plate reader.
(Quantitative high-throughput screening tests each substance at several concentrations.)
`CCN(Cc1cccc(S(=O)(=O)O)c1)c1ccccc1`: the “activation” value was 13%. Still for that read-out and setting: then `CC12CCC(C(=O)C1=O)C2(C)C` (stereo not given), with 3.19%; and `CC1(C)[C@H]2CC[C@](C)(C2)[C@H]1O`, with 3.38%.

Regarding `O=C(c1ccccc1)c1ccccc1O`, the Potency result was “inactive”. The same measure, in the same setting: under `O=C1CC2(CCCC2)CC(=O)N1CCCCN1CCN(c2ncccn2)CC1` stands “inactive”. `N[C@H](C(=O)O)c1ccc(O)cc1`: the activation is -12.3% [at 19 µM].

As for `COc1cc(S(N)(=O)=O)cc(C(=O)O)c1OC`, the “activation” value is -0.0372% [at 42.5 µM]. On to `CCN1CCc2nc(N)oc2CC1`, for which the Potency is 26.6 µM (active). On to `CCC(=O)OC/C=C(\C)CCC=C(C)C`, for which the “activation” value is 1.57%.

Turning to `CCCCCCCCCCCC[N+](C)(C)CCCS(=O)(=O)[O-]`, the “activation” value is 3.8%. With `NCCNCCNCCNCCN`, the Potency result is “inactive”. With `OCCOCCN1CCN(C2=Nc3ccccc3Sc3ccccc32)CC1`, the “activation” value is -6.95% [at 42.5 µM]. On to `CNCCO`, for which the “activation” value is 0.416%. As to `CC(=O)NCCO`, the “activation” value is 1.3%. `Nc1ccc(S(=O)(=O)Nc2ccc(Cl)nn2)cc1`: the “activation” value is 2.84% [at 42.5 µM].

On to `COC(OC)C(C)c1ccccc1` (stereo not given), for which the “activation” value is -5.16%.

Consider `FC(F)(F)C(Cl)(Cl)Cl`, for which the “activation” value was 3.74%. As for `CC(C)NCC(O)COc1cccc2ccccc12` (stereo not given), the Potency result is “inactive”. Still for that read-out and setting: under `C[C@]12CC[C@@H]3c4ccc(O)cc4CC[C@H]3[C@@H]1CCC2=O` stands “inactive”. For `O=C(O)CCC(=O)Nc1ccc(S(=O)(=O)Nc2nccs2)cc1`, the “activation” value was -12.5% [at 42.5 µM]. On the same count and under the same terms, under `O=C(Cn1ccnc1[N+](=O)[O-])NCc1ccccc1` stands 13.1% [at 42.5 µM].

On to `CC(O)CNCC(C)O` (stereo not given), for which the Potency result was “inactive”. Regarding `Cc1cccc2cccnc12`, the “activation” value was 0.0839%. Consider `CC[C@]12CCCN3CCc4c(n(c5ccccc45)[C@@](O)(C(=O)OC)C1)[C@@H]32`, for which the Potency result is “inactive”. On to `CC1=CC[C@H](CC=O)C1(C)C`, for which the “activation” value is 4.2%.

Turning to `CCn1cc(C(=O)O)c(=O)c2cnc(N3CCNCC3)nc21`, the “activation” value was -8.52% [at 42.5 µM]. On the same count and under the same terms, then `CCC(C)(O)CCC=C(C)C` (stereo not given), with 12.3%. The same measure, in the same setting: under `O=C(O)c1cc(N=Nc2ccc(S(=O)(=O)Nc3ccccn3)cc2)ccc1O` stands 1.82%; under `CO[Si](C)(C)OC`, 2.14%.

On to `O=C(O)c1cc(=O)c2c(OCC(O)COc3cccc4oc(C(=O)O)cc(=O)c34)cccc2o1`, for which the Potency entry was “inactive”. For the molecule `C1=CCC2CC=CC2C1` (stereo not given), the “activation” value was -0.425%.

Regarding `OCc1ccccc1`, the “activation” value was -0.028%. `Cc1cc(C)c(C(=O)O)c(C)c1`: the “activation” value is -1.67%.

As for `c1ccc2nccnc2c1`, the “activation” value is 3.56%. Same read-out and setting: then `CCOC(=O)CC(C(C)=O)C(C)=O`, with -3.77%.

For the molecule `O=Cc1ccc([N+](=O)[O-])cc1`, the “activation” value was -3.13%. The same measure, in the same setting: under `CC(=O)N[C@@H](Cc1ccc(O)cc1)C(=O)O` stands -9.81% [at 42.5 µM]; under `CCC(C)(C)C1CCCCC1OC(C)=O` (stereo not given), 6.94%; under `CN1N=C(C(N)=O)CCC1=O`, 1.03% [at 42.5 µM]. On the same count and under the same terms, then `CCc1c(C(=O)O)c(=O)cnn1-c1ccc(Cl)cc1`, with -6.25%.
